Source: PubChem
JMJD2E inh = inhibitors of human JMJD2E histone demethylase; AID 2147; JMJD2E catalytic domain, FDH-coupled NADH fluorescence (FDH is formaldehyde dehydrogenase); 230,000 tested, 1.6% active; Potency, µM (top dose mostly 57.1 µM), for the others: at the highest dose activity change, negative = inhibition, usual class: inhibitors; B2RXH2; active = well fitted inhibition curve with a large enough effect, not every such curve was filed as active; inconclusive = small, poorly fitted or top-dose-only effect, or another doubt; inactive = no such curve, though single readings can be large or run the other way;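 also: 0% = wells with enzyme and -100% = buffer wells without enzyme; nearly all actives have a fitted effect of over 50% in size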
APEX1 inh = blocks human APE1 abasic DNA cleavage | 350,000 tested, 0.35% active | Potency, µM (series often up to 65.8 µM), inactives show at the top dose activity change, negative = inhibition, most hits filed as inhibitors | recombinant APE1, TAMRA/BHQ-2 abasic DNA cleavage fluorescence;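 also: plate controls were vehicle for no effect and reference inhibitor for full effect; nearly all actives have a fitted effect of over 55% in size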
Target sequence (P27695 whole entry, looked up): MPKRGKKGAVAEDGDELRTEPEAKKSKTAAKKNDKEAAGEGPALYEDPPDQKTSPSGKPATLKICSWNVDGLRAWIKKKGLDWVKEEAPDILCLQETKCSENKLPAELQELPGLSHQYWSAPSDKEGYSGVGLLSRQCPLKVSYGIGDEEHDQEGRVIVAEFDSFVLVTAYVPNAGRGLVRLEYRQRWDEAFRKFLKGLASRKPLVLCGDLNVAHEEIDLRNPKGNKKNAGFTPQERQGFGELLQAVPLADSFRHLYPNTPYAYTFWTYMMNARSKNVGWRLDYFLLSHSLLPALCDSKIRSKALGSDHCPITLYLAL
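Quantitative HTS: incision of a TAMRA/BHQ-2 double-stranded substrate bearing a tetrahydrofuran abasic site by 0.75 nM APE1 raises fluorescence. Substrate 50 nM final, added after 15 min compound preincubation at room temperature; progress as third-minus-first kinetic read difference.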
TDP1 inh = inhibitors of human tyrosyl-DNA phosphodiesterase TDP1. recombinant TDP1, AlphaScreen DNA substrate cleavage. Potency, µM (titrated, usually from 130 µM), inactives show at the highest dose activity change, negative = inhibition, most hits filed as inhibitors. Q9NUW8. 350,000 tested, 0.28% active; also: % is scaled to controls: 0 for no effect and ±100 for the full control effect; nearly all actives have a fitted effect of over 40% in size
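Steps: enzyme plus compound, 15 min RT; add biotin/phosphotyrosine-FITC oligonucleotide (15 nM final), react 5 min; add donor/acceptor beads (10 ug/ml final), 10 min; read AlphaScreen. Tdp1 at 1 nM final.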
BLM inh = inhibitors of human Bloom syndrome helicase BLM; Potency, µM (doses to about 56.1 µM), for inactives: top-dose activity change, negative = inhibition, usual class: inhibitors; 350,000 tested, 0.2% active; recombinant BLM DNA unwinding, fluorescence dequenching; P54132;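 also: plate controls were vehicle for no effect and no enzyme for full effect; nearly all actives have a fitted effect of over 35% in size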
RECQ1 inh-1 = blocks DNA unwinding by human RECQ1. RECQ1 DNA unwinding, red fluorescence kinetic read. Potency, µM (titrated, usually from 57.3 µM), for the others: at the highest dose activity, negative = inhibition, most hits filed as inhibitors. AID 2549. 240,000 tested, 0.54% active;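 also: plate controls were vehicle for no effect and no enzyme for full effect; nearly all actives have a fitted effect of over 30% in size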
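RECQ1T1 50 nM; forked duplex (20 bp + 30-nt ss tails) 200 nM, ATP 2 mM final; pH 8.0, 2 mM MgCl2, 2.5 ug/ml poly(dI-dC); 15 min compound preincubation; discontinuous kinetic read over 2 h at RT.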
L3MBTL1 inh-1 = inhibitors of human L3MBTL1; Q9Y468; AlphaScreen L3MBTL1–H3K9me1 peptide binding; Potency, µM (titrated, usually from 57.1 µM), for the others: at the top dose activity, negative = inhibition, actives largely listed as inhibitors; 230,000 tested, 0.66% active; also: % is scaled to controls: 0 for no effect and ±100 for the full control effect; nearly all actives have a fitted effect of over 60% in size
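L3MBTL1 50 nM + b-AHA-H3(1-15)K9me1 75 nM, 30 min RT; compound added, 30 min RT; streptavidin donor/Ni-chelate acceptor beads 10 ug/mL each final, 30 min RT dark; AlphaScreen read.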
RECQ1 inh conf = confirmation of human RECQ1 helicase inhibitors. 610 tested, 28% active. Potency, µM (titrated, usually from 229 µM), inactives show at the highest dose activity change, negative = inhibition, hits mostly inhibitors. RECQ1 helicase DNA unwinding, fluorescence. shares compounds with RECQ1 inh-1. AID 2708; also: % is scaled to controls: 0 for no effect and ±100 for the full control effect; nearly all actives have a fitted effect of over 45% in size
ADP FP counter = displaces ADP in a fluorescence polarization counter-screen for RECQ1 hits. shares compounds with RECQ1 inh-1. ADP fluorescence polarization displacement counterscreen. Potency, µM (highest dose often 228 µM), for the others: at the top dose activity change, negative = inhibition, actives largely listed as inhibitors. 530 tested, 27% active. AID 2711; also: % is scaled to controls: 0 for no effect and ±100 for the full control effect; nearly all actives have a fitted effect of over 45% in size
RECQ1 inh-2 = confirmation of human RECQ1 helicase inhibitors | shares compounds with RECQ1 inh-1 | recombinant RECQ1 DNA unwinding, red fluorescence | Potency, µM (doses to about 119 µM), without a hit: top-dose activity, negative = inhibition, actives largely listed as inhibitors | 1,100 tested, 15% active | AID 504841; also: % is scaled to controls: 0 for no effect and ±100 for the full control effect; nearly all actives have a fitted effect of over 50% in size
L3MBTL1 inh-2 = L3MBTL1 binding inhibition validated; Potency, µM, most hits filed as inhibitors; shares compounds with L3MBTL1 inh-1; L3MBTL1 methyl-lysine binding inhibition, biochemical qHTS; AID 540279; 500 tested, 91% active; also: nearly all actives have a fitted effect of over 70% in size
L3MBTL1 ctr = interferes with AlphaScreen signal in L3MBTL1 counterscreen; Potency, µM (titrated, usually from 57.1 µM), for inactives: top-dose activity change, negative = inhibition, most hits filed as inhibitors; 500 tested, under 10 active; shares compounds with L3MBTL1 inh-1; AlphaScreen counterscreen, signal inhibition; also: 0% is about no effect
* = called active by the depositor; i = inactive; ? = inconclusive; · = no result given; [ ] = remark or other dose. The entries come from a sample that favours hits as a whole. Unless noted, calls follow the shape of the dose curve; as a rule, active = well fitted curve in the direction sought with a large enough effect; inconclusive = small, poorly fitted or top-dose-only effect, or another doubt; inactive = no such curve, though single readings can be large; an effect the other way counts as inactive or inconclusive. Potency is read from the fitted curve at half-maximal effect.

SMILES | JMJD2E inh | APEX1 inh | TDP1 inh | BLM inh | RECQ1 inh-1 | L3MBTL1 inh-1 | RECQ1 inh-2 | L3MBTL1 inh-2 | L3MBTL1 ctr | others
O=C(Nc1cc2c(oc1=O)CCCC2=O)c1ccc(Cl)cc1 | -10% | ? | 13µM* | ? | 14µM* | 16µM* | · | 3.8* | 11% | RECQ1 inh conf=14µM*;ADP FP counter=?
Cc1ccc(/C=C/C(=O)NCc2ccccn2)o1 | -23% | ? | 14µM* | ? | ? | 32µM* | 18µM* | 7.5* | -4%
CCn1c(SC(C)C(=O)O)nc2sc3c(c2c1=O)CCC3 (stereo not given) | -10% | ? | 11µM* | -10% | ? | 28µM* | ? | 3.4* | 2%
CCCCC(=O)N(Cc1ccc(-c2ccccc2-c2nn[nH]n2)cc1)[C@@H](C(=O)O)C(C)C | · | -4% | · | · | · | · | · | · | ·
CN1CCC(NC(=O)c2cnn3c2NC(=C2CC2)C=C3C(F)F)CC1 | · | 14% | · | · | · | · | · | · | ·
COc1ccc(-n2cccc2/C=C2\C(=N)N3N=C(c4ccco4)SC3=NC2=O)cc1 | -25% | 10µM* | · | 13µM* | ? | 16µM* | 7.1µM* | 2.7* | ?
Cc1ccc(Nc2nc(N)c([N+](=O)[O-])c(NCCO)n2)cc1C | 5% | -1% | 4% | 0% | 0% | · | · | · | ·
N#C/C(=C\c1ccc(-c2ccc(C(=O)O)cc2)o1)c1nc2ccccc2[nH]1 | 28µM* | ? | 0%[12.3 µM] | -13% | ? | -9% | ? | · | ·
COc1ccccc1Oc1nc2c(c(=O)n(Cc3ccccc3F)c(=O)n2C)n1C | -22% | ? | 2% | ? | ? | ? | -16% | · | ·
Cc1ccc(C)n1-c1cccc(C(=O)Nc2ccccc2)c1 | ? | 11% | · | 4% | i | · | · | · | ·
O=C1CCCC2=C1C(c1ccc(O)c(O)c1)c1c(ccc3ncccc13)N2 (stereo not given) | 25µM* | 10µM* | · | -10% | 11µM* | 2µM* | ? | 21* | 14% | RECQ1 inh conf=?;ADP FP counter=?
CCN(CC)c1ccc2cc(-c3nc4ccccc4n3C)c(=O)oc2c1 | ? | -1% | -4% | -2% | -8% | 22% | · | · | ·
CC(=O)Oc1ccc2c(=O)c(Oc3ccccc3)coc2c1OC(C)=O | 3.5µM* | 2.2µM* | · | -9% | 3.5µM* | 14µM* | 25µM* | 9.5* | 9%
Cc1ccc(-c2nc3c(c(=O)[nH]c(=O)n3Cc3ccccc3)n2C)o1 | ? | 22µM* | 40µM* | ? | 14µM* | 10µM* | ? | 3.4* | 16% | RECQ1 inh conf=?
FC(F)(F)c1cc(NC(=S)Nc2ccc3cc4ccccc4cc3c2)cc(C(F)(F)F)c1 | ? | 1% | 7% | -8% | i | · | · | · | ·
